This note sets out measurements from article PMC4336329 (PLoS ONE, 2015).

Among all 310,000 compounds or so, about 14,000 (4.5%) showed an effect of 50% or more. The effect is printed as a negative number. The sample as a whole holds a higher share of strong results than the screen did.
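Also: peak tail current of the secondary pulse compared with the same well before compound.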

In this experiment the target is human ether-à-go-go-related gene (hERG) potassium channel (human, UniProt Q12809). The experiment is described as follows: primary screen, population patch clamp on CHO cells stably expressing hERG; higher = less effect of the substance.
Chain of human ether-à-go-go-related gene (hERG) potassium channel (Q12809 whole entry, looked up): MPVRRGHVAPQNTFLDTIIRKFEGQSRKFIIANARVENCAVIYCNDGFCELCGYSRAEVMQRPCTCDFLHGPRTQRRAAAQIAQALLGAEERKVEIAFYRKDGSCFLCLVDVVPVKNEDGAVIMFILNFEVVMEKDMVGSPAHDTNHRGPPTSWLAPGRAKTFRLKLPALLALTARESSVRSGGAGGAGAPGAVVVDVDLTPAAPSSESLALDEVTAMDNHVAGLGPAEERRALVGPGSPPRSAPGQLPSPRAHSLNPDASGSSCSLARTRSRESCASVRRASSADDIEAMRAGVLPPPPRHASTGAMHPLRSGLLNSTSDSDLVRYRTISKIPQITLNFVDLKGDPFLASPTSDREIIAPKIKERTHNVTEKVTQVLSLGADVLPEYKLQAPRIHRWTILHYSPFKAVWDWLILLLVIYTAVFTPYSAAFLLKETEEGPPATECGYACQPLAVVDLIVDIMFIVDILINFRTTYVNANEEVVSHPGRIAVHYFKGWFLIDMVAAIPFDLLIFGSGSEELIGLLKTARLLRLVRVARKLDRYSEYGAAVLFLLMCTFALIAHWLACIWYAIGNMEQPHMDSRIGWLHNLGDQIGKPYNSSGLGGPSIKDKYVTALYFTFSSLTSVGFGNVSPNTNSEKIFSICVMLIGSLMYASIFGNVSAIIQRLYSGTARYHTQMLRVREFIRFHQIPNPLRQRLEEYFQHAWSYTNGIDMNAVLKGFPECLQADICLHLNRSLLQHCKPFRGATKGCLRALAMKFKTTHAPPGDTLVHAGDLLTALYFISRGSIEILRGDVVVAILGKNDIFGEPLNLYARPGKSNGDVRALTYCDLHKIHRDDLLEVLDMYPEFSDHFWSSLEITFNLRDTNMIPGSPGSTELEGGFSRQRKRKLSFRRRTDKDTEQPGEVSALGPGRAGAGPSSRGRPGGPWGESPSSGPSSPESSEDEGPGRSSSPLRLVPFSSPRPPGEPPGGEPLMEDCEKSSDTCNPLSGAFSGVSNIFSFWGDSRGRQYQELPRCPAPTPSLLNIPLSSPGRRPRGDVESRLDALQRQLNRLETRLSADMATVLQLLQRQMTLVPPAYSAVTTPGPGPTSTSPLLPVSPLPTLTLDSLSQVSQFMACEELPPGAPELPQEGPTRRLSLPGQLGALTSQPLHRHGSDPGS
With `CCCS(=O)(=O)N1CCC(C(=O)NCCCOC)CC1`, the “hERG current change (%, negative = inhibition) at 10uM” value was -0.339%.

With `COc1ccc(S(=O)(=O)N(C)CC(=O)NCCN2CCOCC2)cc1Cl`, the “hERG current change (%, negative = inhibition) at 10uM” value is listed as 6.98%.

`COc1ccc(CN(CCc2ccccc2)Cc2ccccc2)cc1OC.O=C(O)C(=O)O`: the “hERG current change (%, negative = inhibition) at 10uM” value is -9.99%. As for `CCO[C@@H]1OC(C(=O)O)=C[C@H](c2coc3ccccc3c2=O)[C@H]1CCCO`, the figure is 18.9%; as for `O=C1COc2ccc3ccccc3c2CN1`, 6.37%; as for `Cc1ccccc1C(=O)N1CCC(C(=O)Nc2ccccc2N2CCCC2)CC1`, -0.721%. As for `N#Cc1ccsc1NC(=O)C1CCN(C(=O)c2ccc(F)cc2)CC1`, the figure is -45.7%; as for `CCOc1ccc(C(=O)C[n+]2ccc(C(=O)NCCO)cc2)cc1.[Br-]`, 18.3%. The figure for `CCn1c(COc2ccc(=O)n(-c3ccccc3)n2)nnc1SCc1ccc(OC)cc1` is -67.7%; for `CCCCNC(=S)N(C)/N=C/c1ccc2c(c1)OCO2` it is -50.1%; for `COc1ccc(C(C(=O)NC2CCCC2)N(C(=O)c2snc(C(N)=O)c2N)C2CCCC2)cc1OC` (centres unmarked) it is 5.77%.

Turning to `CC1CN(c2ccc([N+](=O)[O-])nc2)CC(C)O1` (centres unmarked), the “hERG current change (%, negative = inhibition) at 10uM” value is given as -21.6%.

With `CC(Sc1nnc(-c2cccs2)n1-c1ccccc1)C(=O)NCc1ccco1` (centres unmarked), the “hERG current change (%, negative = inhibition) at 10uM” value is given as -79.4%. As for `CN(C)CCN(C(=O)c1ccccc1Cl)c1nc2c(Cl)cccc2s1.Cl`, the figure is -34.1%.

Consider `O=C(N/N=C/c1ccc([N+](=O)[O-])cc1)C(=O)N1CCCC1`, for which the “hERG current change (%, negative = inhibition) at 10uM” value is listed as 13.5%. As for `CCOC(=O)N1CCN(CC(O)COC2CC(C)CCC2C(C)C)CC1.Cl` (centres unmarked), the figure is -33.1%; as for `COc1cc2c(=O)n(Cc3ccccc3)c(=O)n(CC(=O)NCCc3ccccc3)c2cc1OC`, 0.36%; as for `CCCCNC(=O)CCc1nc2cccnc2n1Cc1ccccc1`, -51.7%.

Regarding `O=c1[nH]c2ccccc2n1C1CCN(CCCC(c2ccc(F)cc2)c2ccc(F)cc2)CC1`, the “hERG current change (%, negative = inhibition) at 10uM” value is -77.6%. As for `CCOC(=O)c1ncn2c1CN(C)C(=O)c1cc(F)ccc1-2`, the figure is 8.55%; as for `CC(=O)Nc1ccc(CN2CCC(n3nccc3NC(=O)CCc3ccccc3)CC2)cc1`, -5.87%. As for `Cc1cc(C(=O)N2CCN(Cc3ccc4c(c3)OCO4)CC2)on1`, the figure is -4.02%. Regarding `CCc1ccc(-c2cc(C)no2)cc1S(=O)(=O)N1CCCN(Cc2ccc(F)cc2)C1`, the “hERG current change (%, negative = inhibition) at 10uM” value was 5.62%. The figure for `CCCC(C)C(=O)Nc1nc(C)c(-c2csc(Nc3ccccc3OC)n2)s1` (centres unmarked) is 14.5%; for `CS(=O)(=O)c1ccc(C(=O)OCC(=O)NC(=O)C2CCCCC2)cc1[N+](=O)[O-]` it is 28.1%; for `CN(CC(N)=O)S(=O)(=O)c1ccc(F)cc1` it is -15.7%. The figure for `O=C(NCCN1C(=O)S/C(=C\c2cccnc2)C1=O)c1ccc([N+](=O)[O-])s1` is 5.15%; for `O=C(CNS(=O)(=O)c1ccc(Br)s1)N1CCCC1` it is 22%. In the case of `Cc1cc(Cl)ccc1OCC(=O)NNC(=O)c1ccco1`, the “hERG current change (%, negative = inhibition) at 10uM” value is recorded as 8.38%.

In the case of `NC(=O)N/N=C/c1cn(-c2ccccc2)nc1-c1cccnc1`, the “hERG current change (%, negative = inhibition) at 10uM” value is reported as 4.92%.

`CCC(C)[C@H](NC(=O)N1CCC(Cc2ccccc2)CC1)C(=O)O` (some centres unmarked): the “hERG current change (%, negative = inhibition) at 10uM” value was determined as 15.2%.

In the case of `Cc1ccc(C)c(OCCC(=O)NNC(=O)Cn2nc(C)cc2C)c1`, the “hERG current change (%, negative = inhibition) at 10uM” value is reported as 21.8%. As for `CNC(=O)c1cc(S(=O)(=O)N(C)C)ccc1Cl`, the “hERG current change (%, negative = inhibition) at 10uM” value came out at 5.59%.

In the case of `CCOC(=O)c1[nH]ncc1CN1CCCC(C(=O)c2cc(Cl)ccc2OC)C1` (centres unmarked), the “hERG current change (%, negative = inhibition) at 10uM” value is given as -71.1%. The figure for `COc1cccc(CCNCc2c(F)cccc2F)c1.O=C(O)C(=O)O` is -15.1%; for `Cc1cc(S(=O)(=O)Nc2ccc(C(=O)N3CCN(C(=O)c4ccco4)CC3)cc2)ccc1F` it is -64.4%. As for `CC(C(=O)NCCCc1ccccc1)n1cccc1C(=O)c1ccccc1` (centres unmarked), the figure is -5.48%. The figure for `CN(C)c1ccc(/C=N/N(CCO)C2=NS(=O)(=O)c3ccccc32)cc1` is 21.8%. `Cc1cc(C)c(C)c(OCCOCCNCc2ccccc2)c1.O=C(O)C(=O)O`: the “hERG current change (%, negative = inhibition) at 10uM” value was -54.2%.

With `CCOc1cc(C(=O)OCC(=O)Nc2ccc(SC(F)F)cc2)cc(OCC)c1OCC`, the “hERG current change (%, negative = inhibition) at 10uM” value was 4.57%. As to `COc1ccc(-c2csc(N(Cc3ccccc3)C(=O)COc3ccc(Cl)cc3)n2)cc1`, the “hERG current change (%, negative = inhibition) at 10uM” value is recorded as 4.31%. Take `C=C(C)c1cccc(C(C)(C)NC(=O)N2CCN(CC(N)=O)CC2)c1`: the “hERG current change (%, negative = inhibition) at 10uM” value was determined as 11.3%.

Turning to `Cc1cc(SCC(=O)OCC(=O)N2CCN(C(=O)c3ccco3)CC2)c(C)cc1Br`, the “hERG current change (%, negative = inhibition) at 10uM” value is -50.2%. As for `Cc1ncc(CN2CCCC(C(=O)Nc3ccc(-c4cccc(F)c4)cc3)C2)s1` (centres unmarked), the figure is 1.64%; as for `CCOC(=O)c1ccccc1NC(=O)c1cccc2c1C(=O)N(C1CCN(C(=O)OCC)CC1)C2`, -30.4%; as for `O=S(=O)(c1ccc(Br)cc1)N1CCN=C1SCc1cccc(F)c1`, 8.08%. The figure for `CCOc1ccc(OCC(=O)Nc2ccc(S(N)(=O)=O)cc2)cc1` is -7.32%; for `Cc1nnc(SCC(=O)NC(=O)NCc2ccco2)n1Cc1ccccc1` it is -6.26%. As for `O=C(OCN1C(=O)c2ccccc2C1=O)c1cccc(S(=O)(=O)N2CCOCC2)c1`, the figure is -3.06%; as for `CCN(CC)C(=O)COc1ccc(/C(C)=N/NC(=O)c2ccccc2Br)cc1`, 8.89%. For the compound `CCOc1ccc(CN(C)CC(=O)Nc2cccc3ccccc23)cc1OC.O=C(O)C(=O)O`, the “hERG current change (%, negative = inhibition) at 10uM” value was -16.5%. Consider `Cc1c(NC(=O)C2CC(c3c(F)cccc3Cl)=NO2)c(=O)n(-c2ccccc2)n1C` (centres unmarked), for which the “hERG current change (%, negative = inhibition) at 10uM” value was 14.7%. As for `Cc1ccc(S(=O)(=O)N2CCOC23CCN(C(=O)c2ccc(Cl)cc2Cl)CC3)cc1`, the figure is -48.1%; as for `COC(=O)CCCC(=O)N(C)CC1CCCN(CCc2ccccc2C)C1` (centres unmarked), -53.6%.

On to `CSc1ccc(-c2nc(CSCC(=O)NCCCN3CCCC3=O)c(C)o2)cc1`, for which the “hERG current change (%, negative = inhibition) at 10uM” value is listed as -14.4%. On to `COc1ccc(C(=O)CCC(=O)NCCc2c[nH]c3ccccc23)cc1OC`, for which the “hERG current change (%, negative = inhibition) at 10uM” value is 21.2%. For `CN(C)CCCNCCCCNC(=O)/C=N/O`, the “hERG current change (%, negative = inhibition) at 10uM” value was determined as 0.266%. As for `COc1ccc(CCNC(=O)C2CCC(=O)N2CCc2ccccc2)cc1OC` (centres unmarked), the figure is 12.4%; as for `CCN(CC)CCCn1c2c(c(SCC(=O)Nc3ccc4c(c3)OCCO4)nc1=O)CCC2`, -43.4%; as for `CCN(c1cccc(C)c1)S(=O)(=O)c1ccc2c(c1)NC(=O)CCS2`, 8.09%. The figure for `CCNS(=O)(=O)c1ccc(CCC(=O)NCc2cccnc2)cc1` is 16.8%; for `CC(C)n1cc(CN2CCC(C(=O)Nc3ccc(Oc4ccccc4F)cc3)CC2)cn1` it is -76.1%; for `Cc1ccc(NC(=O)CNCC(c2ccccc2)N(C)C)cc1F.O=C(O)C(=O)O` (centres unmarked) it is -38.1%. As for `O=C(CCN1CCN(c2ccccc2F)CC1)Nc1ccccc1Cl`, the figure is -2.49%; as for `O=C(c1sc2cc(Cl)ccc2c1Cl)N1CCN(CCc2ccccn2)CC1`, -69.6%; as for `Cc1csc2c(N3CCN(C(=O)Nc4ccc(OC(F)(F)F)cc4)CC3)ncnc12`, -32.9%.

Turning to `O=C(NCc1cccnc1)Nc1ccc2c(c1)OCO2`, the “hERG current change (%, negative = inhibition) at 10uM” value is on record as -7.04%. As to `CN(C(=S)NC(=O)c1ccccc1)c1c(N)n(Cc2ccccc2)c(=O)[nH]c1=O`, the “hERG current change (%, negative = inhibition) at 10uM” value is reported as 0.51%. Regarding `Cc1ccccc1S(=O)(=O)N1CC(C(=O)O)=CC[C@H]1c1ccc(Cl)cc1`, the “hERG current change (%, negative = inhibition) at 10uM” value turned out to be 15.8%.

For the compound `Nc1cccc(S(=O)(=O)Nc2ccccc2)c1`, the “hERG current change (%, negative = inhibition) at 10uM” value was determined as 25.5%.

As to `CN(Cc1ccc(F)cc1)C(=O)c1cc(COc2ccc(-n3cncn3)cc2)on1`, the “hERG current change (%, negative = inhibition) at 10uM” value is -78.3%. As for `CCOC(=O)C1(CCCc2ccccc2)CCN(C(=O)CN2C(=O)CSC2=O)CC1`, the figure is -4.63%; as for `CCCC(=O)OCCn1c(Br)nc2c1c(=O)[nH]c(=O)n2C`, 16.9%; as for `CCCCOc1nc2ccccc2nc1NS(=O)(=O)c1ccc(F)cc1`, -5.01%. As for `Cc1cc(C(=O)N2CCOCC2)ccc1[N+](=O)[O-]`, the figure is 9.19%; as for `O=C(COc1ccc2c(-c3ccccc3)cc(=O)oc2c1)NCCCn1ccnc1`, -48.7%; as for `Cl.N=c1n(CCN2CCOCC2)c2ccccc2n1CC(O)COc1ccccc1` (centres unmarked), -39.3%. For the compound `COc1ccc(CCNC(=O)Cn2c(=O)n(CC3CCCO3)c(=O)c3ccccc32)cc1OC` (centres unmarked), the “hERG current change (%, negative = inhibition) at 10uM” value is listed as -0.738%.

Turning to `O=C(Nc1nnc(CCN2CCCCC2)s1)c1cccc(Cl)c1`, the “hERG current change (%, negative = inhibition) at 10uM” value was -10.8%. As for `O=c1[nH]c2ccccc2n2c(C(F)(F)F)nnc12`, the figure is 14%; as for `CC(C)(C)OC(=O)CNC(=O)c1[nH]cnc1C(=O)Nc1ccc(CNC(=O)OC(C)(C)C)cc1`, -0.221%. The figure for `Cc1ccc(Cn2c(SCC(=O)N(C)C3CCS(=O)(=O)C3)nc3ccccc3c2=O)cc1` (centres unmarked) is -60.8%; for `CC(C)c1cc(C(=O)N2CCCC(C(=O)c3ccc4ccccc4c3)C2)on1` (centres unmarked) it is -21.8%; for `C=CCn1c2ccccc2c2nnc(SCc3ccc4nonc4c3)nc21` it is 0.592%. As for `O=C(Cc1ccc([N+](=O)[O-])cc1)N1CCN=C1SCc1ccccc1`, the figure is -7.33%; as for `CN(C)S(=O)(=O)N1CCN(c2ccc([N+](=O)[O-])cc2)CC1`, -76.7%. With `Fc1ccc(-[n+]2nc(Nc3ccccc3)sc2-c2cccc(Cl)c2Cl)cc1.[Cl-]`, the “hERG current change (%, negative = inhibition) at 10uM” value was 8%. The figure for `CC1(C)Cc2c(sc(NC(=O)c3ccc(S(=O)(=O)N4CCCCCC4)cc3)c2C#N)C(C)(C)N1` is -65.8%. Turning to `COc1cc(C(=O)N/N=C/c2coc3ccc(Cl)cc3c2=O)ccc1O`, the “hERG current change (%, negative = inhibition) at 10uM” value was 14.2%. Take `CCc1ccc(-n2c(=O)c3ccc(C(=O)NCCc4ccccc4)cc3n(CC(N)=O)c2=O)cc1`: the “hERG current change (%, negative = inhibition) at 10uM” value was found to be 14.6%. For `CCN(CCC(=O)Nc1cc(OC)cc(OC)c1)Cc1ccccc1`, the “hERG current change (%, negative = inhibition) at 10uM” value is on record as -65.1%. The figure for `CC(=O)Nc1ccc(S(=O)(=O)N2c3ccccc3NC(=O)CC2C)c(Cl)c1` (centres unmarked) is 11.9%.
